Assay results as given in PubChem BioAssay (NCATS).
Results filed as inconclusive are left out. Activity calls are given as the source filed them. Unless noted, calls come from the whole dose curve; as a rule, active = well fitted curve in the direction sought with a large enough effect; inconclusive = small, poorly fitted or top-dose-only effect, or another doubt; inactive = no such curve, though single readings can be large; an effect the other way counts as inactive or inconclusive.

Key:
[1] = target: Cytochrome P450 3A4 (Homo sapiens) (UniProt P08684); test: qHTS Assay for Inhibitors and Substrates of Cytochrome P450 3A4 (AID 884); note: % is set by controls: 0 for no effect and ±100 for the full control effect; nearly all actives have a fitted effect of over 50% in size
Cytochrome P450 3A4 (Homo sapiens), sequence (P08684 whole entry, looked up): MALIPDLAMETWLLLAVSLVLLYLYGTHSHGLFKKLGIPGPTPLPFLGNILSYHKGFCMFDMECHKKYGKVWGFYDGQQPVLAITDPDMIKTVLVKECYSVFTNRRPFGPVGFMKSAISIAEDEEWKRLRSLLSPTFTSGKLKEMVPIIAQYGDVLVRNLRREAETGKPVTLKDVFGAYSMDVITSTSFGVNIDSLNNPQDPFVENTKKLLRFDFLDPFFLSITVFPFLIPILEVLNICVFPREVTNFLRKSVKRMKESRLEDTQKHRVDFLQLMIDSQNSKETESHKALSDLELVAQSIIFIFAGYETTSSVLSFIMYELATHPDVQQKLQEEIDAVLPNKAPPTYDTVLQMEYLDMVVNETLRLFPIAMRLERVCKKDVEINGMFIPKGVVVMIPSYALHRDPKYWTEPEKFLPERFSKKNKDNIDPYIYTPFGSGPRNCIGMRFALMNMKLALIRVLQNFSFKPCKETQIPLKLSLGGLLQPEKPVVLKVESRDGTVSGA
Method in brief: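 20 nM human CYP3A4 with 25 uM Luciferin-PPXE (at KM) in 200 mM KPO4, preincubated 10 min with compound; NADPH regeneration started a 60 min RT reaction. Luciferin detected by luminescence, normalized to 57 uM ketoconazole as full inhibition.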

[2] = Confirmation and Secondary Assay for Modulators of Hemoglobin Beta Chain Splicing at IVS2 705 locus (AID 930); note: potency is the fitted concentration of half-maximal effect
Method in brief: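 HeLa cells stably carrying EGFP interrupted by mutant beta-globin IVS2-705 intron (CMV-driven) were seeded at 500 cells/well, treated next day with compound for 2 days at 37C; corrected splicing restores EGFP, read as total peak GFP intensity per well.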

[3] = qHTS Assay for Lipid Storage Modulators (AID 1519; calls by dose curve; for activity change, negative = inhibition: % is set by controls: 0 for no effect and ±100 for the full control effect); settings: Drosophila S3 cells, BODIPY lipid droplet/cell ratio, laser cytometry, cells loaded with oleic acid; for activity change, negative = inhibition: at 57.5 µM (top of the series)
Method in brief: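 Cells seeded at 5,000 per well were treated with compounds over a concentration series and loaded with oleic acid (400 uM, as added). Lipid droplet fluorescence (488 nm excitation, 500-530 nm channel) was read by laser-scanning cytometry and normalized to 20 uM Triacsin C.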

[4] = target: ATP-dependent 6-phosphofructokinase (Trypanosoma brucei brucei) (UniProt O15648); test: qHTS Assay to Find Inhibitors of T. brucei phosphofructokinase: hit validation (AID 492961);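 note: luminescence reports ADP formed as PFK phosphorylates fructose-6-phosphate with ATP; % is set by controls: 0 for no effect and ±100 for the full control effect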
ATP-dependent 6-phosphofructokinase (Trypanosoma brucei brucei), sequence (O15648 whole entry, looked up): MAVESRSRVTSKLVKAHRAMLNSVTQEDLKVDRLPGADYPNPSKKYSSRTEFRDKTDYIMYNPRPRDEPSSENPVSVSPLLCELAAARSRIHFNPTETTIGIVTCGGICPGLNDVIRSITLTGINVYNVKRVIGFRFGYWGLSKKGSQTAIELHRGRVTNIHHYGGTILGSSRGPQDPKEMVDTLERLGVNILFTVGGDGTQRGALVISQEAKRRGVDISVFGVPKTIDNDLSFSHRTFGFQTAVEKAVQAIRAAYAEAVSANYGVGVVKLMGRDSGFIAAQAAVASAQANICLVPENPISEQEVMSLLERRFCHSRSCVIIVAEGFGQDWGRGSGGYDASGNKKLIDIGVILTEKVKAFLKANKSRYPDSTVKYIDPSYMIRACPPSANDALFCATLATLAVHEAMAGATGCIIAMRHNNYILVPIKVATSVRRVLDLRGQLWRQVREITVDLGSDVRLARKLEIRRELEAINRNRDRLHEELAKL
Method in brief: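 ADP-Glo luminescence read-out of ADP formed by 1.25 nM PFK from 0.1 mM ATP and 0.5 mM F6P (TEA pH 8.0, 45 min, RT). Compounds titrated; activity normalized to no-enzyme and full-enzyme controls.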

[5] = target: Ubiquitin carboxyl-terminal hydrolase 1 (Homo sapiens) (UniProt O94782); test: Inhibitors of USP1/UAF1: Pilot qHTS (AID 504865); note: nearly all actives have a fitted effect of over 35% in size; note: potency is the fitted concentration of half-maximal effect;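 for activity change, negative = inhibition: rhodamine fluorescence freed from ubiquitin-rhodamine substrate followed over time; top concentration of the series differs between compounds; % is set by controls: 0 for no effect and ±100 for the full control effect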
Ubiquitin carboxyl-terminal hydrolase 1 (Homo sapiens), sequence (O94782 whole entry, looked up): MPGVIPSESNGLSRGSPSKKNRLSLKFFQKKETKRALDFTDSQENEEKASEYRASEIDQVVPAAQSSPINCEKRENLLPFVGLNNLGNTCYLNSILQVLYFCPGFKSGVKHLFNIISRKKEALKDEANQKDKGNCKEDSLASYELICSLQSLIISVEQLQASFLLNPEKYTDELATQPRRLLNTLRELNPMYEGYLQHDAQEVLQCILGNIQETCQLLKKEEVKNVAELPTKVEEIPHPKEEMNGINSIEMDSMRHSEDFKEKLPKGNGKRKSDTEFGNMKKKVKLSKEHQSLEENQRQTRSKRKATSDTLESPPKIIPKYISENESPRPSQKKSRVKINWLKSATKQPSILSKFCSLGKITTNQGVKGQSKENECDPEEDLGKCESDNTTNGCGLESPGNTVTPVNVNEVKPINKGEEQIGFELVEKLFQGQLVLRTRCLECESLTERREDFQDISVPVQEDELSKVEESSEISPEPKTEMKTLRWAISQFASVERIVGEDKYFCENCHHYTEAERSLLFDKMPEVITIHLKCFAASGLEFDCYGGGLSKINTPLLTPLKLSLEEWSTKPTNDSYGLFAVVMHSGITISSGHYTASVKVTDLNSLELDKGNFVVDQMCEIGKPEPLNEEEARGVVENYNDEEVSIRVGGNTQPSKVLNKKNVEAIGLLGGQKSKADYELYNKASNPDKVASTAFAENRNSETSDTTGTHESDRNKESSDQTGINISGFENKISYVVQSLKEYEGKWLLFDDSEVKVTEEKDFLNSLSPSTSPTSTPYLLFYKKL
Method in brief: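 Enzyme-free wells gave the negative control, while test wells held 1nM USP1/UAF1 preincubated with compound for 15 min at room temperature. Ub-Rho at 150nM final started the reaction, and fluorescence at 480/540 nm was recorded kinetically.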

[6] = qHTS profiling for inhibitors of Plasmodium falciparum proliferation (AID 504749); note: potency is the fitted concentration of half-maximal effect;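 for activity, negative = inhibition: 0% = DMSO vehicle and full inhibition = artemisinin control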; for all read-outs here: nearly all actives have a fitted effect of over 60% in size; settings: P. falciparum in erythrocytes, SYBR Green DNA, 72 h; for activity, negative = inhibition: at 28.7 µM (top of the series)
Method in brief: (§1)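 Three-day growth assay of blood-stage parasites in erythrocytes (0.3% parasitemia, 2.5% hematocrit) at 37 C, 5% CO2, quantified by SYBR Green DNA staining after overnight detergent lysis.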

CP201 = test: as above; settings: P. falciparum in erythrocytes, SYBR Green DNA, 72 h; series mostly up to 12.8 µM
Method in brief: as §1

CP211 = test: as above; settings: P. falciparum in erythrocytes, SYBR Green DNA, 72 h; series mostly up to 12.8 µM
Method in brief: as §1

CP262 = test: as above; settings: P. falciparum in erythrocytes, SYBR Green DNA, 72 h; series mostly up to 12.8 µM
Method in brief: as §1

CP266 = test: as above; settings: P. falciparum in erythrocytes, SYBR Green DNA, 72 h; series mostly up to 12.8 µM
Method in brief: as §1

CP268 = test: as above; settings: P. falciparum in erythrocytes, SYBR Green DNA, 72 h; series mostly up to 12.8 µM
Method in brief: as §1

CP305 = test: as above; settings: P. falciparum in erythrocytes, SYBR Green DNA, 72 h; series mostly up to 12.8 µM
Method in brief: as §1

CP325 = test: as above; settings: P. falciparum in erythrocytes, SYBR Green DNA, 72 h; series mostly up to 12.8 µM
Method in brief: as §1

CP329 = test: as above; settings: P. falciparum in erythrocytes, SYBR Green DNA, 72 h; series mostly up to 12.8 µM
Method in brief: as §1

FAB9 = test: as above; settings: P. falciparum in erythrocytes, SYBR Green DNA, 72 h; series mostly up to 12.8 µM
Method in brief: as §1

JCK = test: as above; settings: P. falciparum in erythrocytes, SYBR Green DNA, 72 h; series mostly up to 12.8 µM
Method in brief: as §1

PC15 = test: as above; settings: P. falciparum in erythrocytes, SYBR Green DNA, 72 h; series mostly up to 12.8 µM
Method in brief: as §1

PC49 = test: as above; settings: P. falciparum in erythrocytes, SYBR Green DNA, 72 h; series mostly up to 12.8 µM
Method in brief: as §1

[7] = target: Cytochrome P450 3A4 (Homo sapiens) (UniProt P08684); test: qHTS Assay for Activators of Cytochrome P450 3A4 (AID 885); note: nearly all actives have a fitted effect of over 65% in size
Method in brief: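 Signal was normalized against complete inhibition by 57 uM ketoconazole. The reaction used 20nM CYP3A4 with 25uM Luciferin-PPXE, 10-min compound preincubation and a 60-min NADPH-supported step at RT.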

[8] = Confirmation and Secondary Assay for Modulators of Hemoglobin Beta Chain Splicing at IVS2 654 locus (AID 910);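 note: HeLa cells stably carrying EGFP split by mutant beta-globin IVS2-654 intron; per-well total GFP intensity by laser scanning cytometry after 2-day treatment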;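 note: potency is the fitted concentration of half-maximal effect; potency of activators that raise GFP signal by restoring correct splicing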
Method in brief: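 Readout: per-well total peak green fluorescence (488 nm ex, 500–520 nm em) from objects 5–250 µm, reflecting correct splicing of an EGFP-654 reporter. Compounds were applied for 2 days at 37 °C to overnight-plated HeLa EGFP-654 cells; controls were DMSO and 500 nM IVS2-654 PNA.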

[9] = measured here: cell count channel max response
[10] = measured here: lipid channel max response

CC1(C)OC2CO[C@]3(COS(N)(=O)=O)OC(C)(C)OC3C2O1 (stereo partly drawn)
8.91%: max response [3, 10]
7.1%: max response [3, 9]
inactive: Potency [1] | Potency [2] | activity change, negative = inhibition [3] -0.118% | outcome [4] | Potency [5] | activity, negative = inhibition ([6]; parasite line A) 6.34% | activity, negative = inhibition ([6]; parasite line B) 12.5% | Potency (CP201) | Potency (CP211) | Potency (CP262) | Potency (CP266) | Potency (CP268) | Potency (CP305) | Potency (CP325) | Potency (CP329) | Potency (FAB9) | Potency (JCK) | Potency (PC15) | Potency (PC49)

C=Cc1c(C)/c2[n-]/c1=C\c1[n-]c(c(CC)c1C)/C=c1\[n-]c3c(c1C)C(=O)C(C(=O)[O-])C=3c1[n-]c(c(C)c1CCC(=O)[O-])\C=2.[Cu].[Na+].[Na+] (stereo not drawn)
inactive: Potency [7] | Potency [8] | Potency [2] | activity change, negative = inhibition [3] 23.5% | activity, negative = inhibition ([6]; parasite line A) -17.5% | Potency (CP201) | Potency (CP211) | Potency (CP262) | Potency (CP266) | Potency (CP268) | Potency (CP305) | Potency (CP325) | Potency (CP329) | Potency (FAB9) | Potency (JCK) | Potency (PC49)
20.1%: max response [3, 10]
-5.82%: max response [3, 9]
active: Potency [5] 20 µM

C[C@H](CCC(=O)O)[C@H]1CC[C@H]2[C@H]3C(C[C@H](O)[C@]12C)[C@@]1(C)CC[C@@H](O)C[C@H]1C[C@H]3O (stereo partly drawn)
inactive: activity change, negative = inhibition [3] 9.53% | Potency [5]
25.2%: max response [3, 10]
17.9%: max response [3, 9]

CCCCCCCCCc1ccc(OCCOCCOCCOCCOCCOCCOCCOCCOCCO)cc1
-5.26%: max response [3, 10]
inactive: Potency [8] | Potency [2] | activity change, negative = inhibition [3] -9.66% | outcome [4] | activity, negative = inhibition ([6]; parasite line B) -22.2% | Potency (CP201) | Potency (CP262) | Potency (CP266) | Potency (CP268) | Potency (CP305) | Potency (CP325) | Potency (CP329) | Potency (FAB9) | Potency (JCK) | Potency (PC15) | Potency (PC49)
4.66%: max response [3, 9]

CCC1OC(=O)C(C)[C@@H](O[C@H]2C[C@@](C)(OC)C(O)C(C)O2)C(C)[C@@H](O[C@@H]2OC(C)CC(N(C)C)C2O)[C@@](C)(O)CC(C)C(=O)[C@@H](C)C(O)[C@]1(C)O (stereo partly drawn)
17.2%: max response [3, 10]
inactive: Potency [7] | Potency [8] | Potency [2] | activity change, negative = inhibition [3] -1.12% | outcome [4] | Potency [5] | Potency (CP201) | Potency (CP211) | Potency (CP262) | Potency (CP266) | Potency (CP268) | Potency (CP305) | Potency (CP325) | Potency (CP329) | Potency (FAB9) | Potency (JCK) | Potency (PC15) | Potency (PC49)
15.2%: max response [3, 9]
active: Potency ([6]; parasite line B) 11.2 µM

CC[C@H](CC[C@@H](C)C1CC[C@H]2[C@@H]3CC=C4C[C@@H](O)CC[C@]4(C)[C@H]3CC[C@]12C)C(C)C (stereo partly drawn)
inactive: activity change, negative = inhibition [3] -0.0175% | Potency [5]
42.8%: max response [3, 10]
43.5%: max response [3, 9]

C=C1CC/C=C(\C)CC[C@@H]2[C@@H]1CC2(C)C
-26.5%: max response [3, 10]
inactive: Potency [1] | activity change, negative = inhibition [3] -10.6% | Potency [5]
-19.4%: max response [3, 9]

NC(CCC(=O)N[C@@H](CS)C(=O)NCC(=O)O)C(=O)O (stereo partly drawn)
active: Potency (PC15) 5.01 µM
11.9%: max response [3, 9]
inactive: Potency [1] | Potency [8] | Potency [2] | activity change, negative = inhibition [3] 8.76% | outcome [4] | Potency [5] | Potency (CP201) | Potency (CP262) | Potency (CP266)
24.8%: max response [3, 10]

COC1OC(CO)C(OC2OC(C(=O)O)C(OC3OC(COS(=O)(=O)O)C(OC4OC(C(=O)O)C(OC5OC(CO)C(OC6OC(C(=O)O)C(OC7OC(COS(=O)(=O)O)C(OC8OC(C(=O)O)=C[C@H](O)C8OS(=O)(=O)O)C(O)C7NC(C)=O)[C@@H](O)C6O)C(O)C5NC(C)=O)[C@@H](O)C4O)C(O)C3NC(C)=O)[C@@H](O)C2O)C(O)C1NC(C)=O (stereo partly drawn)
-0.316%: max response [3, 10]
inactive: Potency [1] | Potency [8] | Potency [2] | activity change, negative = inhibition [3] 0.455% | outcome [4] | Potency [5] | Potency (CP201) | Potency (CP211) | Potency (CP262) | Potency (CP266) | Potency (CP268) | Potency (CP305) | Potency (CP325) | Potency (CP329)
-2.95%: max response [3, 9]

C[C@@]12C=CC(=O)C=C1CCC1C3CC(O)[C@@](O)(C(=O)CO)[C@]3(C)CC(O)[C@]12F (stereo partly drawn)
25.4%: max response [3, 10]
inactive: Potency [8] | Potency [2] | activity change, negative = inhibition [3] 10.8% | outcome [4] | Potency [5] | activity, negative = inhibition ([6]; parasite line A) 5.41% | Potency (CP201) | Potency (CP211) | Potency (CP262) | Potency (CP266) | Potency (CP268) | Potency (CP305) | Potency (CP325) | Potency (CP329) | Potency (FAB9) | Potency (JCK) | Potency (PC15) | Potency (PC49)
11.4%: max response [3, 9]

CC1C2CCC3C4CC=C5CC(N(C)C)CC[C@@]5(C)C4CC[C@@]32CN1C (stereo partly drawn)
22.7%: max response [3, 10]
14%: max response [3, 9]
inactive: Potency [1] | Potency [8] | Potency [2] | activity change, negative = inhibition [3] 6.04% | outcome [4] | Potency [5] | activity, negative = inhibition ([6]; parasite line A) 2.63% | activity, negative = inhibition ([6]; parasite line B) 0.451% | Potency (CP201) | Potency (CP211) | Potency (CP262) | Potency (CP266) | Potency (CP268) | Potency (CP305) | Potency (CP325) | Potency (CP329) | Potency (FAB9) | Potency (JCK) | Potency (PC15) | Potency (PC49)

OCC1OC(n2cnc3c(=S)nc[nH]c32)C(O)C1O (stereo not drawn)
-0.429%: max response [3, 10]
active: Potency [8] 3.16 µM | Potency [2] 3.98 µM
-3.48%: max response [3, 9]
inactive: Potency [1] | activity change, negative = inhibition [3] 0.292% | outcome [4] | Potency [5] | activity, negative = inhibition ([6]; parasite line A) -27.9% | Potency (CP201) | Potency (CP211) | Potency (CP262) | Potency (CP266) | Potency (CP268) | Potency (CP305) | Potency (CP325) | Potency (CP329) | Potency (FAB9) | Potency (JCK) | Potency (PC15) | Potency (PC49)

O=C(O)C1(O)C[C@H](O)C(O)[C@@H](O)C1 (stereo partly drawn)
-7.19%: max response [3, 10]
inactive: Potency [1] | activity change, negative = inhibition [3] -0.572% | Potency [5]
-6.02%: max response [3, 9]
